Reference: PubChem BioAssay (NCATS)
Records with an inconclusive call do not appear. Activity calls are given as the source filed them. Calls come from the whole dose curve; as a rule, active = well fitted inhibition curve with a large enough effect; inconclusive = small, poorly fitted or top-dose-only effect; inactive = flat fitted curve, though single readings scatter. Peptide text beside a SMILES is read from it.

What follows are compounds tested on CRL-7250 (assay: qHTS assay to identify novel small-molecules to repurpose for Merkel cell carcinoma treatment (AID 1296009; note: nearly all actives have a fitted effect of over 60% in size)). Conditions: MCC and control cell lines, CellTiter-Glo viability, 72 h; series mostly up to 92 µM; activity change, negative = cytotoxicity: at the top concentration.
How it was run: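 Viability readout: ATP luminescence (CellTiter-Glo) after 72 hr drug exposure at 37 degree celsius. Dose-response format was 8 points for NPC and 11 points for MIPE; data normalized to in-plate controls.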

SMILES	outcome
CC(C)CC(=O)OC[C@@]1(O)C[C@@]23CC[C@H]4[C@@](C)(CCC[C@@]4(C)C(=O)O)[C@@H]2CC[C@@H]1C3	inactive [at 17.4 µM]
Cc1nc2ccc(CN(C)c3ccc(C(=O)NC(CCC(=O)O)C(=O)O)s3)cc2c(=O)[nH]1 (centres undefined)	inactive
COC(=O)C(CC1(O)c2ccccc2N2C(=O)C(C)(C)N(O)C21)n1cnc2ccccc2c1=O (centres undefined)	inactive [at 17.4 µM]
CC1(C)CC(=O)N(CCCCN2CCN(c3ncccn3)CC2)C(=O)C1	inactive
COc1cc2c(cc1O)CC(O)(CO)C(CO)C2c1ccc(OC2OC(CO)C(O)C(O)C2O)c(OC)c1 (centres undefined)	inactive [at 17.4 µM]
Cc1c(C(=O)NCc2cccnc2)nn(-c2ccc(Cl)cc2Cl)c1-c1ccc(Cl)cc1	inactive
CC(C)C1CCC(CO)=CC1/C=C(\CO)C(=O)OCC1(O)CCC(C(C)C)C2C=C(C(=O)O)COC(=O)C21 (centres undefined)	inactive [at 17.4 µM]
CC1(C)C2CC[C@]3(C)C(C(=O)C=C4[C@H]5C[C@@](C)(C(=O)O)CC[C@]5(C)CC[C@]43C)[C@@]2(C)CC[C@@H]1O (some centres undefined)	inactive [at 17.4 µM]
C=C1CCC[C@]2(C)C[C@]3(O)OC(=O)C(C)=C3C[C@@H]12	inactive
CC(C)(C)C1CCN(C(=O)n2ncc(C(O)(c3ccccc3)c3ccccc3)n2)CC1	inactive
CC(C)(C)NCCCNC(=O)c1cccc(Br)c1	inactive
C[C@H]1CCN2C[C@]34C[C@@]5(C(=O)Nc6c5ccc5c6OC=CC(C)(C)O5)C(C)(C)C3C[C@]12C(=O)N4C (some centres undefined)	inactive [at 17.4 µM]
COc1cc2c(c(O)c1OC/C=C(\C)CC/C=C(/C)CCC=C(C)C)CN(C(CCC(=O)O)C(=O)O)C2=O (centres undefined)	inactive [at 17.4 µM]
CC(=O)N[C@@H](Cc1c[nH]c2ccccc12)C(=O)N[C@@H](CCC(=O)O)C(=O)N[C@@H](Cc1cnc[nH]1)C(=O)N[C@@H](CC(=O)O)C(=O)Nc1ccc2c(C(F)(F)F)cc(=O)oc2c1 (HELM PEPTIDE1{[ac].W.E.H.D.[O=c1cc(C(F)(F)F)c2ccc(N[*:1])cc2o1]}$$$$V2.0)	inactive
